Assay [1] in a line: qHTS assay for small molecules that induce genotoxicity in human embryonic kidney cells expressing luciferase-tagged ATAD5 (AID 651632). Further: nearly all actives have a fitted effect of over 15% in size. In a few lines:
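HEK293T cells carrying luciferase-tagged ATAD5 were given compound or DMSO vehicle and incubated 16 hr at 37C, 5% CO2. Luciferase activity was read after 30 min at room temperature with Amplite; a rise signals genotoxic stress.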

Assay [2] is described as follows: qHTS assay for small molecules that induce genotoxicity in human embryonic kidney cells expressing luciferase-tagged ATAD5 - cell viability (AID 651634; calls by dose curve; further: nearly all actives have a fitted effect of over 25% in size; further: potency means the concentration at half of the fitted maximal effect). An outline of the steps:
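HEK293T cells carrying luciferase-tagged ATAD5, 2,000 cells/well, exposed to compound for 15.5 hr at 37C. Viability read as live-cell protease activity by CellTiter-Fluor fluorescence after 30 min at 37C.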

The nature of assay [3]: qHTS assay for small molecule disruptors of the mitochondrial membrane potential - cell viability (AID 720634; calls by dose curve; further: nearly all actives have a fitted effect of over 20% in size; further: potency means the concentration at half of the fitted maximal effect). In a few lines:
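HepG2 cells, 2,000 per well, attached overnight, then treated 1 hr at 37 C, 5% CO2. Viability read as ATP by CellTiter-Glo luminescence after 30 min at room temperature. Read in the same wells as the m-MPI membrane-potential dye assay.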

The nature of assay [4]: qHTS assay for small molecule disruptors of the mitochondrial membrane potential (AID 720635). Further: potency means the concentration at half of the fitted maximal effect. An outline of the steps:
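HepG2 cells (2,000/well) attached overnight at 37C, then took compound for 1 hr at 37C, 5% CO2. Mito-MPS dye was added for 30 min; fluorescence was read at 490/535 nm (monomers) and 540/590 nm (aggregates).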

Assay [5] is described as follows: qHTS assay to test for compound auto fluorescence at 590 nm (red) in HepG2 cells (AID 720674). In a few lines:
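Rose Bengal sodium served as the red fluorophore standard. HepG2 monolayers (overnight attachment, MEM with 10% FBS) were exposed to test compounds for 1 hr at 37 C and read at Ex 540/Em 590 nm.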

Assay [6] is described as follows: qHTS assay to test for compound auto fluorescence at 535 nm (green) in HepG2 cells (AID 720675).
A short description of assay [7]: qHTS assay to test for compound auto fluorescence at 460 nm (blue) in HEK293 cells (AID 720678). An outline of the steps:
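Measured: blue fluorescence (Ex 405/Em 460 nm) of compound-treated HEK293 cells, incubated overnight at 37C with 5% CO2 and scaled to triamterene equivalents.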

A short description of assay [8]: qHTS assay to test for compound auto fluorescence at 590 nm (red) in HEK293 cells (AID 720679). In a few lines: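 Using HEK293 cells at 2,000 per well, the screen added 23 nL of each compound after cell attachment and incubated overnight (37C, 5% CO2). The plate reader then captured red-label fluorescence, Ex/Em 540/590nm.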
Assay [9] can be described thus: qHTS assay to test for compound auto fluorescence at 535 nm (green) in HEK293 cells (AID 720680).
A short description of assay [10]: qHTS assay to test for compound auto fluorescence at 460 nm (blue) in HEK293 cell free culture (AID 720681). An outline of the steps:
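Test compounds were pinned into cell-free culture medium (DMEM with 10% FBS) and fluorescence was read directly at Ex/Em 405/460 nm. Signals were expressed as fluorescence equivalents of triamterene, with DMSO vehicle as control.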

Assay [11] in a line: qHTS assay to test for compound auto fluorescence at 535 nm (green) in HEK293 cell free culture (AID 720682). In a few lines: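 Intrinsic compound fluorescence is measured in culture medium containing 10% FBS, with excitation at 485 nm and detection at 535 nm, referenced to fluorescein.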
Assay [12] can be described thus: qHTS assay to test for compound auto fluorescence at 590 nm (red) in HEK293 cell free culture (AID 720683). An outline of the steps: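 Tox21 10K library compounds were pinned into cell-free DMEM with 10% FBS and fluorescence was read at excitation 540 nm. Activity is expressed as Rose Bengal sodium equivalency.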
Assay [13] in a line: qHTS assay to test for compound auto fluorescence at 590 nm (red) in HepG2 cell free culture (AID 720684). In a few lines:
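Red fluorescence (540 nm excitation, 590 nm emission) was measured after compound transfer into cell-free MEM supplemented with 10% FBS. Values are equivalencies against Rose Bengal sodium.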

Assay [14] can be described thus: qHTS assay to test for compound auto fluorescence at 460 nm (blue) in HepG2 cell free culture (AID 720685). In a few lines:
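Compound (23 nL) or DMSO pinned into cell-free MEM with 10% FBS; blue fluorescence read at 405/460 nm excitation/emission, expressed as auto-fluorescence equivalency to triamterene.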

The nature of assay [15]: qHTS assay to test for compound auto fluorescence at 535 nm (green) in HepG2 cell free culture (AID 720686).
Assay [16] can be described thus: qHTS assay to test for compound auto fluorescence at 460 nm (blue) in HepG2 cells (AID 720687). An outline of the steps:
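Cells (2,000/well in MEM with 10% FBS) attached overnight at 37 C, then were exposed to compound or DMSO for 1 hr at 37 C, 5% CO2. Fluorescence read at Ex/Em 405/460 nm, expressed as triamterene-equivalent signal.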

The target of assay [17] is Glucocorticoid receptor (Homo sapiens) (UniProt P04150). As to the kind of experiment: qHTS assay to identify small molecule agonists of the glucocorticoid receptor (GR) signaling pathway (AID 720691; active means well fitted activation curve with a large enough effect in the signal ratio in the repeat runs, not every such curve was filed as active; the % refers to the signal ratio). In a few lines: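 GR-bla HeLa cells carrying a GRE-driven beta-lactamase reporter, exposed to compounds for 18 h at 37 C. Reporter activation read as fluorescence after 2 h with LiveBLAzer B/G FRET substrate at room temperature.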

The target is the same in assay [18]. As to the kind of experiment: qHTS assay to identify small molecule antagonists of the glucocorticoid receptor (GR) signaling pathway (AID 720692; active means well fitted inhibition curve with a large enough effect in the signal ratio in the repeat runs, not every such curve was filed as active; the % refers to the signal ratio; further: potency means the concentration at half of the fitted maximal effect). In a few lines:
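GR-bla HeLa cells carrying a GRE-driven beta-lactamase reporter received compound after 4 h plating, then dexamethasone (5 nM final). After 18 h at 37C, the FRET substrate was loaded for 2 h at room temperature and fluorescence read.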

Assay [19] is described as follows: qHTS assay for small molecule agonists of the p53 signaling pathway - cell viability (AID 651633; calls by dose curve;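 further: p53RE-bla HCT reporter cells with a stable beta-lactamase p53 reporter; series mostly up to about 83 µM; nearly all actives have a fitted effect of over 30% in size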). In a few lines: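 p53RE-bla cells, seeded at 4,000 per well and rested 5 h at 37 C/5% CO2, received compounds in DMSO for 16 h at 37 C. CellTiter-Glo was then added, and luminescence was read after 30 min at room temperature to gauge cytotoxicity.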

Several values for one entry are separate records, joined by “and”; a condition that tells them apart may be missing. Equal entries are not always repeated. Values without a mark were called inactive. Results filed as inconclusive are left out. Activity calls are given as the source filed them. Unless noted, the call rests on the fitted dose curve; in most records, active means well fitted curve in the direction sought with a large enough effect in the repeat runs; inconclusive means weak or mixed curves; inactive means no such curve, though single readings can be large; an effect the other way counts as inactive or inconclusive.

Chain of Glucocorticoid receptor (Homo sapiens) (P04150 whole entry, looked up): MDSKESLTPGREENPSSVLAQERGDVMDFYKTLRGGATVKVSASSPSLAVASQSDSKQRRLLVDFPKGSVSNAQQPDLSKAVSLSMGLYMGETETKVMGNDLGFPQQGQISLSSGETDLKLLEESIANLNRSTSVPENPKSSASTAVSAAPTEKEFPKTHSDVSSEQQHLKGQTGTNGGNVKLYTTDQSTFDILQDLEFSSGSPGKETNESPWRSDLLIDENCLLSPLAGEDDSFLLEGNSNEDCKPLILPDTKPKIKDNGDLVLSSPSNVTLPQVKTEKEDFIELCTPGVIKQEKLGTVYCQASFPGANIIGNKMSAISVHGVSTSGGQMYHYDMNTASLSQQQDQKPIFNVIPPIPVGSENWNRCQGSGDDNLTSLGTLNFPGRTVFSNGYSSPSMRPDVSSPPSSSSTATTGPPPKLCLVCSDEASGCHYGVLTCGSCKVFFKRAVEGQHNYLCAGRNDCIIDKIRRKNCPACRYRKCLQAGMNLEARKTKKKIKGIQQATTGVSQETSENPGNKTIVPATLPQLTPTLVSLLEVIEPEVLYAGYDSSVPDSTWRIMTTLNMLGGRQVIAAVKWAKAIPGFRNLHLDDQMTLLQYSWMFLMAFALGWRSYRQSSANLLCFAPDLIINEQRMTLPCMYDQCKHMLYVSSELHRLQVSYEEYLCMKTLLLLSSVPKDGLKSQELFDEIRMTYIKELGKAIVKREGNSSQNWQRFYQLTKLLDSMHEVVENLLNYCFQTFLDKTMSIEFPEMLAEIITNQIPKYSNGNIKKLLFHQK

As to `CCc1cnc(C2=NC(C)(C(C)C)C(=O)N2)c(C(=O)O)c1` (centres undefined), the Potency result in assay [1], in [2], in assay [3], in assay [4], in assay [17] and in [18] was “inactive” throughout. In addition, the compound was called inactive in assay [5], in assay [6], in assay [7], in assay [8], in [9] and in [10]. Also, the result in assay [11], in assay [12], in [13], in [14], in assay [15] and in [16] was inactive.

With `CC(=O)NNc1ccccc1`, the Potency in [2] was 10.8 µM (active); in [18], 10.9 µM (active). Also, the Potency result in [3] is “inactive”. Further, the result in assay [5], in [6], in assay [7], in assay [8], in assay [9] and in assay [10] was inactive. In addition, the call in assay [11], in [12], in assay [13], in [14], in assay [15] and in assay [16] was inactive.

In the case of `COP(=O)(OC)OC(Br)C(Cl)(Cl)Br` (centres undefined), the Potency entry in assay [2] and in [18] was “inactive” in each case. In addition, the compound was called inactive in assay [5], in assay [6], in [7], in assay [8], in assay [9] and in [10]. Further, the outcome in [11], in assay [13], in assay [14], in assay [15] and in assay [16] was inactive.

For the compound `CCNC(=O)NC(=O)/C(C#N)=N/OC`, the Potency entry in [1] and in assay [2] was “inactive” throughout. For the same compound, the compound was classed as inactive in assay [5], in assay [6], in [7], in assay [8], in assay [9] and in [10]. Besides, the outcome in assay [11], in assay [12], in [13], in assay [14], in assay [15] and in assay [16] was inactive.

For the compound `CCOC(=O)NC(O)C(Cl)(Cl)Cl` (centres undefined), the Potency result in assay [1], in assay [3] and in assay [4] was “inactive” each time. The result in assay [5], in assay [7], in assay [8], in assay [9], in assay [10] and in assay [11] was inactive. The call in assay [13], in assay [14], in assay [15] and in assay [16] was inactive.

Turning to `Nc1ccc2c(c1)Cc1ccccc1-2`, the Potency result in [19], in assay [2] and in assay [3] was “inactive” each time. Also, the call in assay [5], in assay [6], in assay [7], in [8], in assay [9] and in assay [10] was inactive. For the same compound, the outcome in assay [11], in [12], in assay [13], in assay [14], in assay [15] and in [16] was inactive.

Consider `C=CCSSCC=C`, for which the Potency entry in [1], in assay [2] and in [4] was “inactive” in each case. For the same compound, the compound was called inactive in [5], in assay [7], in [8], in assay [9], in assay [10] and in assay [11]. The result in assay [12], in [13], in assay [14], in assay [15] and in [16] was inactive.

For the compound `CCC(C)(C)O`, the Potency entry in assay [1], in assay [2], in assay [3] and in assay [17] was “inactive” throughout. Also, the compound was called inactive in [5], in assay [6], in assay [7], in assay [8], in [9] and in assay [10]. The result in assay [11], in assay [12], in assay [13], in assay [14], in assay [15] and in assay [16] was inactive.

With `C[C@]12C=CC3=C4CCC(=O)C=C4CC[C@H]3[C@@H]1CC[C@@H]2O`, the Potency entry in [1] and in [2] was “inactive” each time. Besides, the outcome in [5], in assay [6], in assay [8], in assay [9], in assay [11] and in assay [12] was inactive. For the same compound, the compound was classed as inactive in assay [13] and in assay [15].

`ClCc1ccccc1Cl`: the Potency entry in [1], in assay [3] and in [18] was “inactive” in each case. In addition, the compound was called inactive in assay [5], in assay [6], in assay [7], in assay [8], in [9] and in assay [10]. In addition, the compound was called inactive in [11], in assay [13], in assay [14], in assay [15] and in [16].

Regarding `CN1CC[C@]23c4c5ccc(O)c4O[C@H]2[C@@H](O)C=C[C@H]3[C@H]1C5`, the Potency result in [1], in assay [2], in assay [3], in assay [4], in assay [17] and in assay [18] was “inactive” each time. For the same compound, the result in assay [5], in assay [6], in assay [7], in assay [8], in assay [9] and in [10] was inactive. Besides, the result in [11], in [12], in [13], in assay [14], in assay [15] and in [16] was inactive.

Turning to `c1ccc2sc(SNC3CCCCC3)nc2c1`, the Potency entry in assay [1], in [2], in assay [3], in assay [17] and in assay [18] was “inactive” each time. Besides, the Potency in assay [4] is 67.8 µM (active) and 54.5 µM (active). Besides, the call in assay [5], in assay [6], in [7], in [8], in assay [9] and in [10] was inactive. In addition, the result in [11], in [12], in assay [13], in [14], in assay [15] and in assay [16] was inactive.

As to `NCCc1cc(O)c(O)cc1O`, the Potency entry in assay [1], in assay [19], in assay [3], in assay [4], in assay [17] and in assay [18] was “inactive” in each case. Further, the outcome in assay [5], in assay [6], in assay [7], in [8], in [9] and in assay [10] was inactive. Further, the outcome in assay [11], in assay [13], in [14], in assay [15] and in assay [16] was inactive.

`CON(C)C(=O)Nc1ccc(Cl)cc1`: the Potency result in assay [1], in assay [2] and in assay [3] was “inactive” in each case. In addition, the result in assay [5], in [6], in assay [7], in assay [8], in assay [9] and in [10] was inactive. For the same compound, the result in assay [11], in [12], in assay [13], in assay [14], in assay [15] and in [16] was inactive.

As for `CCc1ccccc1N`, the Potency entry in [1], in assay [2] and in assay [17] was “inactive” in each case. Moreover, the compound was called inactive in assay [5], in assay [6], in assay [7], in assay [8], in assay [9] and in assay [10]. Besides, the outcome in [11], in assay [12], in [13], in [14], in [15] and in assay [16] was inactive.

With `C[CH2][Hg][S]c1ccccc1C(=O)O`, the Potency in assay [3] was 13.3 µM (active) and 15.4 µM (active); in assay [4], 11.9 µM (active) and 15.4 µM (active). Besides, the result in assay [5], in assay [6], in assay [7], in [8], in assay [9] and in [10] was inactive. Besides, the result in [11], in assay [12], in assay [13], in assay [14], in assay [15] and in assay [16] was inactive.

Source of the values: PubChem BioAssay (Tox21).
